# According to PubChem BioAssay (NCI):
# The panel holds about 79,000 compounds, 15% with a hit somewhere; the sample as a whole holds those more often. Unmarked numbers belong to inactive results. Activity calls are given as the source filed them. Rule as the data show it: active = growth inhibition above about 70%; inactive = the rest.
# Columns and labels:
# [1] = NCI Yeast Anticancer Drug Screen. Data for the rad52 strain (AID 147);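 also: 0% = growth of vehicle-treated control cultures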; settings: S. cerevisiae rad52 mutant growth inhibition, hits give high values
# Summary of the method: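 Screen used a yeast mutant impaired in DNA repair. After compound exposure, growth was measured. Values reflect inhibition compared with vehicle-treated cells.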
# [2] = NCI Yeast Anticancer Drug Screen. Data for the wt1 strain (AID 149);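 also: 0% = growth of vehicle-treated wt1 cultures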; settings: S. cerevisiae wt1 strain (SPY 50644) growth inhibition, hits give high values
# Summary of the method: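 Compounds are added to wt1 yeast cultures. Growth is then measured. Inhibition is expressed relative to vehicle-treated controls.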
# [3] = NCI Yeast Anticancer Drug Screen. Data for the rad50EPP+ strain (AID 151);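 also: 0% = growth of vehicle-treated control cultures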; settings: S. cerevisiae rad50 mutant strain, hits give high values
# Summary of the method: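 Exposing the rad50EPP+ strain to each compound, growth was compared with vehicle-only cultures to give inhibition.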
# [4] = NCI Yeast Anticancer Drug Screen. Data for the mgt1 strain (AID 153); settings: S. cerevisiae mgt1 mutant growth inhibition, hits give high values
# Summary of the method: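 Genetically defined yeast (mgt1) treated with compound; inhibition of growth expressed against vehicle-treated controls.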
# [5] = NCI Yeast Anticancer Drug Screen. Data for the rad50 strain (AID 155);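 also: 0% = growth of vehicle-only cultures of the same strain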; settings: S. cerevisiae rad50 strain growth inhibition, hits give high values
# Summary of the method: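 Inhibition values express reduced yeast growth in compound-treated cultures relative to vehicle-treated controls.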
# [6] = NCI Yeast Anticancer Drug Screen. Data for the mec2-1 strain (AID 157); settings: S. cerevisiae mec2-1 strain, hits give high values
# Summary of the method: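 Readout is yeast growth inhibition, normalised to vehicle-treated controls, in the mec2-1 strain exposed to compound.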
# [7] = NCI Yeast Anticancer Drug Screen. Data for the rad14 strain (AID 159);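 also: 0% = growth of vehicle-treated control cultures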; settings: S. cerevisiae rad14 strain growth inhibition, hits give high values
# Summary of the method: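 A mutant yeast strain defective in DNA damage repair is treated with compound; inhibition of its growth is scored against untreated, vehicle-exposed cultures.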
# [8] = NCI Yeast Anticancer Drug Screen. Data for the sgs1 mgt1 strain (AID 161);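 also: 0% = growth of cultures given vehicle only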; settings: S. cerevisiae sgs1 mgt1 strain, hits give high values
# Summary of the method: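 Percent growth inhibition was derived by comparing compound-exposed mutant yeast with vehicle-exposed cultures. The strain carries alterations in DNA damage repair.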
# [9] = NCI Yeast Anticancer Drug Screen. Data for the CLN2oe strain (AID 163);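 also: 0% = growth of vehicle-only control cultures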; settings: S. cerevisiae CLN2oe strain, hits give high values
# Summary of the method: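 Values reflect how much compound exposure reduced yeast growth, referenced to vehicle-exposed cells. Assay organism is a strain with a defined genetic change affecting cell-cycle control.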
# [10] = NCI Yeast Anticancer Drug Screen. Data for the cln2 rad14 strain (AID 165);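 also: 0% = growth equal to vehicle treated cultures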; settings: S. cerevisiae cln2 rad14 strain, hits give high values
# Summary of the method: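 Relative to vehicle controls, growth inhibition of compound-treated cln2 rad14 yeast was recorded.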
# [11] = NCI Yeast Anticancer Drug Screen. Data for the bub3 strain (AID 167); settings: S. cerevisiae bub3 mutant strain, hits give high values
# Summary of the method: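 Steps: expose the mutant yeast strain to compound; grow alongside vehicle-treated cultures; measure growth; express inhibition against the vehicle cultures.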
# [12] = NCI Yeast Anticancer Drug Screen. Data for the wt2 strain (AID 169);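 also: 0% = growth of vehicle-treated yeast cultures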; settings: S. cerevisiae wt2 strain growth inhibition, hits give high values
# Summary of the method: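 Values express reduction in yeast growth under compound treatment, referenced to vehicle-treated cells.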
# [13] = NCI Yeast Anticancer Drug Screen. Data for the mlh1 strain (AID 171);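 also: 0% = growth of vehicle-treated control cultures of the same strain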; settings: S. cerevisiae mlh1 strain growth inhibition, hits give high values
# Summary of the method: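 Steps: expose the defined-mutant yeast strain to compound; expose a parallel culture to vehicle; measure growth; express compound effect as inhibition relative to the vehicle culture.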
# [14] = NCI Yeast Anticancer Drug Screen. Data for the sgs1 strain (AID 173);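 also: 0% = growth of vehicle-only control cultures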; settings: S. cerevisiae sgs1 mutant, hits give high values
# Summary of the method: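 Treat defined-mutant yeast with compound; measure growth; calculate inhibition relative to vehicle-treated cells.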
# [15] = NCI Yeast Anticancer Drug Screen. Data for the mlh1 rad18 strain (AID 175); settings: S. cerevisiae mlh1 rad18 strain growth inhibition, hits give high values
# Summary of the method: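 Test agents were incubated with a yeast strain of defined genotype (DNA damage repair defect). Inhibition of growth was derived by comparison with vehicle-exposed cultures.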
# [16] = NCI Yeast Anticancer Drug Screen. Data for the rad18 strain (AID 177); settings: S. cerevisiae rad18 mutant growth inhibition, hits give high values
# Summary of the method: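 A genetically defined yeast mutant impaired in DNA damage repair was treated with test compounds, then its growth was measured against cultures receiving vehicle alone.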
# [17] = at 5.0 µM (retest, dose inferred, filed as 0.5)
# [18] = at 50.0 µM (retest, dose inferred, filed as 5.0)
smiles,measurement,setting,value
Cc1cccc2c1nc1ccc(Cl)cc1[n+]2C,growth inhibition,[1]; at 1.2 µM,0%
same,growth inhibition,[1]; at 3.7 µM,9%
same,growth inhibition,[1]; at 11.0 µM,79% (active)
same,growth inhibition,[1]; at 33.0 µM,98% (active)
same,growth inhibition,[1]; at 100.0 µM,97% (active)
same,growth inhibition,[2]; at 1.2 µM,-1%
same,growth inhibition,[2]; at 3.7 µM,4%
same,growth inhibition,[2]; at 11.0 µM,41%
same,growth inhibition,[2]; at 33.0 µM,97% (active)
same,growth inhibition,[2]; at 100.0 µM,96% (active)
same,growth inhibition,[3]; at 1.2 µM,-4%
same,growth inhibition,[3]; at 3.7 µM,4%
same,growth inhibition,[3]; at 11.0 µM,64%
same,growth inhibition,[3]; at 33.0 µM,93% (active)
same,growth inhibition,[3]; at 100.0 µM,95% (active)
same,growth inhibition,[4]; at 1.2 µM,0%
same,growth inhibition,[4]; at 3.7 µM,7%
same,growth inhibition,[4]; at 11.0 µM,59%
same,growth inhibition,[4]; at 33.0 µM,98% (active)
same,growth inhibition,[4]; at 100.0 µM,98% (active)
same,growth inhibition,[5]; at 1.2 µM,2%
same,growth inhibition,[5]; at 3.7 µM,9%
same,growth inhibition,[5]; [17],11%
same,growth inhibition,[5]; at 11.0 µM,84% (active)
same,growth inhibition,[5]; at 33.0 µM,96% (active)
same,growth inhibition,[5]; [18],96% (active)
same,growth inhibition,[5]; at 50.0 µM,98% (active)
same,growth inhibition,[5]; at 100.0 µM,97% (active)
same,growth inhibition,[6]; at 1.2 µM,1%
same,growth inhibition,[6]; at 3.7 µM,18%
same,growth inhibition,[6]; [17],3%
same,growth inhibition,[6]; at 11.0 µM,85% (active)
same,growth inhibition,[6]; at 33.0 µM,96% (active)
same,growth inhibition,[6]; [18],96% (active)
same,growth inhibition,[6]; at 50.0 µM,98.8% (active)
same,growth inhibition,[6]; at 100.0 µM,97% (active)
same,growth inhibition,[7]; at 1.2 µM,2%
same,growth inhibition,[7]; at 3.7 µM,8%
same,growth inhibition,[7]; at 11.0 µM,57%
same,growth inhibition,[7]; at 33.0 µM,97% (active)
same,growth inhibition,[7]; at 100.0 µM,97% (active)
same,growth inhibition,[8]; [17],26%
same,growth inhibition,[8]; [18],97% (active)
same,growth inhibition,[8]; at 50.0 µM,98.8% (active)
same,growth inhibition,[9]; at 1.2 µM,-5%
same,growth inhibition,[9]; at 3.7 µM,-4%
same,growth inhibition,[9]; at 11.0 µM,89% (active)
same,growth inhibition,[9]; at 33.0 µM,96% (active)
same,growth inhibition,[9]; at 100.0 µM,95% (active)
same,growth inhibition,[10]; [17],4%
same,growth inhibition,[10]; [18],95% (active)
same,growth inhibition,[10]; at 50.0 µM,96.5% (active)
same,growth inhibition,[11]; at 1.2 µM,0%
same,growth inhibition,[11]; at 3.7 µM,10%
same,growth inhibition,[11]; [17],0%
same,growth inhibition,[11]; at 11.0 µM,82% (active)
same,growth inhibition,[11]; at 33.0 µM,95% (active)
same,growth inhibition,[11]; [18],94% (active)
same,growth inhibition,[11]; at 50.0 µM,98% (active)
same,growth inhibition,[11]; at 100.0 µM,96% (active)
same,growth inhibition,[12]; at 1.2 µM,-2%
same,growth inhibition,[12]; at 3.7 µM,2%
same,growth inhibition,[12]; at 11.0 µM,92% (active)
same,growth inhibition,[12]; at 33.0 µM,97% (active)
same,growth inhibition,[12]; at 100.0 µM,95% (active)
same,growth inhibition,[13]; at 1.2 µM,-3%
same,growth inhibition,[13]; at 3.7 µM,7%
same,growth inhibition,[13]; at 11.0 µM,82% (active)
same,growth inhibition,[13]; at 33.0 µM,97% (active)
same,growth inhibition,[13]; at 100.0 µM,97% (active)
same,growth inhibition,[14]; at 1.2 µM,3%
same,growth inhibition,[14]; at 3.7 µM,13%
same,growth inhibition,[14]; at 11.0 µM,89% (active)
same,growth inhibition,[14]; at 33.0 µM,97% (active)
same,growth inhibition,[14]; at 100.0 µM,97% (active)
same,growth inhibition,[15]; [17],25%
same,growth inhibition,[15]; [18],95% (active)
same,growth inhibition,[15]; at 50.0 µM,98.3% (active)
same,growth inhibition,[16]; at 1.2 µM,25%
same,growth inhibition,[16]; at 3.7 µM,62%
same,growth inhibition,[16]; at 11.0 µM,91% (active)
same,growth inhibition,[16]; at 33.0 µM,97% (active)
same,growth inhibition,[16]; at 100.0 µM,96% (active)
O=c1c2ccccc2nc(-c2ccccc2)n1O,growth inhibition,[1]; at 1.2 µM,16%
same,growth inhibition,[1]; at 3.7 µM,19%
same,growth inhibition,[1]; at 11.0 µM,62%
same,growth inhibition,[1]; at 33.0 µM,95% (active)
same,growth inhibition,[1]; at 100.0 µM,97% (active)
same,growth inhibition,[2]; at 1.2 µM,12%
same,growth inhibition,[2]; at 3.7 µM,15%
same,growth inhibition,[2]; at 11.0 µM,63%
same,growth inhibition,[2]; at 33.0 µM,97% (active)
same,growth inhibition,[2]; at 100.0 µM,97% (active)
same,growth inhibition,[3]; at 1.2 µM,3%
same,growth inhibition,[3]; at 3.7 µM,3%
same,growth inhibition,[3]; at 11.0 µM,16%
same,growth inhibition,[3]; at 33.0 µM,82% (active)
same,growth inhibition,[3]; at 100.0 µM,87% (active)
same,growth inhibition,[4]; at 1.2 µM,31%
same,growth inhibition,[4]; at 3.7 µM,26%
same,growth inhibition,[4]; at 11.0 µM,92% (active)
same,growth inhibition,[4]; at 33.0 µM,98% (active)
same,growth inhibition,[4]; at 100.0 µM,97% (active)
same,growth inhibition,[5]; at 1.2 µM,36%
same,growth inhibition,[5]; at 3.7 µM,39%
same,growth inhibition,[5]; [17],45%
same,growth inhibition,[5]; at 11.0 µM,89% (active)
same,growth inhibition,[5]; at 33.0 µM,97% (active)
same,growth inhibition,[5]; [18],99% (active)
same,growth inhibition,[5]; at 50.0 µM,99% (active)
same,growth inhibition,[5]; at 100.0 µM,98% (active)
same,growth inhibition,[6]; at 1.2 µM,18%
same,growth inhibition,[6]; at 3.7 µM,16%
same,growth inhibition,[6]; [17],14%
same,growth inhibition,[6]; at 11.0 µM,55%
same,growth inhibition,[6]; at 33.0 µM,96% (active)
same,growth inhibition,[6]; [18],99% (active)
same,growth inhibition,[6]; at 50.0 µM,98.2% (active)
same,growth inhibition,[6]; at 100.0 µM,97% (active)
same,growth inhibition,[7]; at 1.2 µM,51%
same,growth inhibition,[7]; at 3.7 µM,59%
same,growth inhibition,[7]; at 11.0 µM,97% (active)
same,growth inhibition,[7]; at 33.0 µM,99% (active)
same,growth inhibition,[7]; at 100.0 µM,98% (active)
same,growth inhibition,[8]; [17],66%
same,growth inhibition,[8]; [18],99% (active)
same,growth inhibition,[8]; at 50.0 µM,98.8% (active)
same,growth inhibition,[9]; at 1.2 µM,1%
same,growth inhibition,[9]; at 3.7 µM,9%
same,growth inhibition,[9]; at 11.0 µM,29%
same,growth inhibition,[9]; at 33.0 µM,86% (active)
same,growth inhibition,[9]; at 100.0 µM,88% (active)
same,growth inhibition,[10]; [17],-11%
same,growth inhibition,[10]; [18],96% (active)
same,growth inhibition,[10]; at 50.0 µM,97% (active)
same,growth inhibition,[11]; at 1.2 µM,12%
same,growth inhibition,[11]; at 3.7 µM,18%
same,growth inhibition,[11]; [17],43%
same,growth inhibition,[11]; at 11.0 µM,78% (active)
same,growth inhibition,[11]; at 33.0 µM,95% (active)
same,growth inhibition,[11]; [18],99% (active)
same,growth inhibition,[11]; at 50.0 µM,97.9% (active)
same,growth inhibition,[11]; at 100.0 µM,95% (active)
same,growth inhibition,[12]; at 1.2 µM,24%
same,growth inhibition,[12]; at 3.7 µM,55%
same,growth inhibition,[12]; at 11.0 µM,96% (active)
same,growth inhibition,[12]; at 33.0 µM,98% (active)
same,growth inhibition,[12]; at 100.0 µM,98% (active)
same,growth inhibition,[13]; at 1.2 µM,50%
same,growth inhibition,[13]; at 3.7 µM,48%
same,growth inhibition,[13]; at 11.0 µM,95% (active)
same,growth inhibition,[13]; at 33.0 µM,98% (active)
same,growth inhibition,[13]; at 100.0 µM,98% (active)
same,growth inhibition,[14]; at 1.2 µM,32%
same,growth inhibition,[14]; at 3.7 µM,48%
same,growth inhibition,[14]; at 11.0 µM,93% (active)
same,growth inhibition,[14]; at 33.0 µM,97% (active)
same,growth inhibition,[14]; at 100.0 µM,97% (active)
same,growth inhibition,[15]; [17],55%
same,growth inhibition,[15]; [18],99% (active)
same,growth inhibition,[15]; at 50.0 µM,98.5% (active)
same,growth inhibition,[16]; at 1.2 µM,39%
same,growth inhibition,[16]; at 3.7 µM,35%
same,growth inhibition,[16]; at 11.0 µM,89% (active)
same,growth inhibition,[16]; at 33.0 µM,97% (active)
same,growth inhibition,[16]; at 100.0 µM,97% (active)
